The panel holds about 83,000 compounds, 20% with a hit somewhere; the sample as a whole holds those more often.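 For each line, cells grew in 96-well plates with the test compound present at a single concentration for 48 hours.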 Values without a mark were called inactive. Calls of active or inactive are those of the source. The calls were made as follows: active = growth percent below 10; inactive = the rest.
How the values were obtained:
Assay in all cases: NCI-60 one-dose screen, 48 h (100 = growth as untreated, 0 = no growth, -100 = all killed)
Conditions in all cases: 10 µM unless noted
DU-145 prostate = test system: DU-145 prostate
K-562 leukemia = test system: K-562 leukemia
MALME-3M melanoma = test system: MALME-3M melanoma
MDA-MB-231 breast = test system: MDA-MB-231 breast
RXF 393 renal = test system: RXF 393 renal
SF-268 CNS = test system: SF-268 CNS
SF-295 CNS = test system: SF-295 CNS
SF-539 CNS = test system: SF-539 CNS
UACC-257 melanoma = test system: UACC-257 melanoma
M14 melanoma = test system: M14 melanoma
HCT-15 colon = test system: HCT-15 colon
HT29 colon = test system: HT29 colon
SNB-75 CNS = test system: SNB-75 CNS
SNB-19 CNS = test system: SNB-19 CNS
U251 CNS = test system: U251 CNS
PC-3 prostate = test system: PC-3 prostate
SK-MEL-5 melanoma = test system: SK-MEL-5 melanoma
UACC-62 melanoma = test system: UACC-62 melanoma
LOX IMVI melanoma = test system: LOX IMVI melanoma
SK-MEL-28 melanoma = test system: SK-MEL-28 melanoma

Row | Structure (SMILES) | growth (DU-145 prostate) | growth (K-562 leukemia) | growth (MALME-3M melanoma) | growth (MDA-MB-231 breast) | growth (RXF 393 renal) | growth (SF-268 CNS) | growth (SF-295 CNS) | growth (SF-539 CNS) | growth (UACC-257 melanoma) | growth (M14 melanoma) | growth (HCT-15 colon) | growth (HT29 colon) | growth (SNB-75 CNS) | growth (SNB-19 CNS) | growth (U251 CNS) | growth (PC-3 prostate) | growth (SK-MEL-5 melanoma) | growth (UACC-62 melanoma) | growth (LOX IMVI melanoma) | growth (SK-MEL-28 melanoma)
1 | COc1ccc2c(c1)C1(C(=O)N2)C(C#N)=C(c2ccccc2)Nc2c1c(-c1ccccc1)nn2-c1ccccc1 (centres undefined) | 49.8% | 70.4% | 63.8% | 45.1% | 64.2% | 52.1% | 69.7% | -3.82% (active) | 87.9% | 72.2% | 85% | 43% | 33.8% | 59.7% | 9.08% (active) | 7.28% (active) | 58.6% | 85.1% | 52.7% | 
2 | O=c1nc(-c2ccccc2)c2cc(-c3ccc(N4CCCC4)nc3)ccc2[nH]1 | 85% | 16.4% | 89.6% | 59.8% | 81.2% | 83.2% | 39.4% | 73.8% | 88.6% | 47.9% | 44% | 30.7% | 66.1% | 66.4% | 67.5% | 65.7% | 40.4% | 57.2% | 57.2% | 
3 | COc1ccc(-n2cc(-c3ccc(Cl)c(Cl)c3)[nH]c2=O)cc1OC | 98.3% | 80.2% | 80.1% | 85.1% | 108% | 109% | 101% | 102% | 85.7% | 104% | 93.4% | 97.2% | 91.8% | 90.9% | 91.7% | 93.2% | 104% | 87.5% | 96.3% | 
4 | O=C(CCCC(=O)Nc1ccc(-n2nnc3cc(Cl)c(Cl)cc32)cc1)Nc1ccc(-n2nnc3cc(Cl)c(Cl)cc32)cc1 | 33.6% | 54.8% | 48.2% | 49.9% | 48.1% | 60.8% | 53.1% | 56.7% | 66.5% | 68% | 74.1% | 43.8% | 30.4% | 29.8% | 28.7% | 19.4% | 42.2% | 30.8% | 50.9% | 
5 | COc1ccc(C(=O)c2cc(OC)c(OC)c(OC)c2)cc1OC(=O)C(Cl)(Cl)Cl | 7.06% (active) | 7.85% (active) | 74.8% | 28.7% | 29.9% | 34.7% | 8.77% (active) | -7.13% (active) | 56% | -4.45% (active) | 8.84% (active) | 13.4% | 58% | 23.5% | 5.44% (active) | 10.2% | -24.1% (active) | 39.8% | 15.1% | 
6 | O=C(O)c1cc(N=Nc2ccc(-c3ccc(N=Nc4c(S(=O)(=O)O)cc5ccc(Nc6ccccc6)cc5c4O)cc3)cc2)ccc1O | 109% | 91.3% | 86% | 98% | 112% | 93.1% | 99.7% | 108% | 107% | 106% | 100% | 99.9% | 85.2% | 102% | 103% | 96.4% | 106% | 93.7% | 95.6% | 
7 | COC(=O)c1nc(-c2ccccc2)oc1S(=O)(=O)n1nc(-c2ccccc2)cc1N | 96.2% | 4.99% (active) | 2.22% (active) | 103% | 103% | 87.5% | 97.5% | 80.7% | 52% | 76% | 63.6% | 43.1% | 93.4% | 101% | 97% | 102% | 94.7% | 95.2% | 72.3% | 89.6%
8 | COc1cc(C2=NNC(c3ccc(N(C)C)cc3)C2)cc(OC)c1OC (centres undefined) | 3.51% (active) | -9.17% (active) | 83.7% | 31.9% | -31.7% (active) | 55.7% | 30.3% | -39.2% (active) | 62.6% | 21.7% | 30.9% | 6.34% (active) | 37.8% | 8.5% (active) | 28.8% | 29.3% | -4.54% (active) | 40.8% | 49.4% | 79.4%
9 | O=C(O)c1ccc(-n2cc(/C=N/Nc3ccc(Cl)cc3Cl)c(-c3ccccc3)n2)cc1 | 93.6% | 87.8% | 92.3% | 81.7% | 97.9% | 81.8% | 74.7% | 82% | 116% | 88.1% | 72% | 94.9% | 88.4% | 101% | 90.5% | 80.7% | 87.1% | 96.2% | 91.9% | 103%
10 | O=C(Nc1nc2ccc(C(F)(F)F)cc2s1)c1cc(Cl)ccc1O | 25.9% | 5.73% (active) | -16.6% (active) | -10.5% (active) | -2.8% (active) | 19.5% | -31.2% (active) | 14.6% | -8.55% (active) | 15.1% | 7.56% (active) | -18% (active) | 16.8% | 20.5% | 8.44% (active) | 7.15% (active) | -46.1% (active) | 13.3% | 5.71% (active) | 26.6%
11 | CCC1=C[C@H]2CN(CCc3c([nH]c4ccccc34)[C@@](C(=O)OC)(c3cc4c(cc3OC)N(C)[C@H]3[C@@](O)(C(=O)OC)[C@H](OC(C)=O)[C@]5(CC)[C@@H]6C[C@@H]6CN6CC[C@]43[C@@H]65)C2)C1 | 18.3% | 2.96% (active) | 37.3% | -21.9% (active) | 47.6% | 7.66% (active) | 11.1% | -13.3% (active) | 55.1% | -32% (active) | 7.44% (active) | -18.4% (active) | -3.68% (active) | 21.1% | 13% | 29.4% | -25.5% (active) | 17% | 17% | 58.5%
12 | O=c1[nH]nc(-c2ccc(Br)cc2)c2sc(NC(=S)Nc3ccc(Cl)cc3)nc12 | 110% | 98.6% | 94.2% | 92.4% | 111% | 100% | 96.8% | 103% | 113% | 95.3% | 103% | 94.1% | 95.7% | 103% | 108% | 96.6% | 99% | 89.5% | 84.7% | 109%
13 | Cc1ccccc1NC(=O)c1sc2nc(C)c(C(C)O)cc2c1N (centres undefined) | 81.8% | 14.4% | 60.2% | 59.4% | 44.9% | 67.5% | 39.5% | 31.7% | 52.5% | 24.7% | 35.3% | 3.12% (active) | 53.9% | 32.5% | 28.8% | 60.9% | 31.4% | 25.5% | 44.2% | 67.2%
14 | COc1ccc(-n2nc(C(=O)NCC(=O)O)nc2-c2ccccc2)cc1 | 111% | 93.4% | 92.4% | 108% | 120% | 99.3% | 107% | 97.2% | 97.1% | 102% | 113% | 98.7% | 103% | 100% | 107% | 103% | 100% | 102% | 94.1% | 108%
15 | Cc1cc(C)c2nc(Nc3nc(C)c(C)c(=O)[nH]3)nc(C)c2c1 | 19.1% | 12.2% | -6.48% (active) | 27.8% | -32.4% (active) | 26.9% | 11% | 13.5% | 14.1% | 13.7% | 7.23% (active) | 9.28% (active) | 51.3% | 22% | 16.7% | 20.9% | 2.14% (active) | -37.7% (active) | 6.29% (active) | 3.48% (active)

Reference: PubChem BioAssay (NCI)
